Here are results for 42 sequences from article PMC7819943, “Rice protein-binding microarrays: a tool to detect cis-acting elements near promoter regions in rice”.

Over roughly 68,000 sequences, “fluorescence intensity (a.u.)” has its median near 9,100; the highest 2% begin near 16,000. What follows is part of a selection rich in the highest values, with near analogues and random picks from the rest.

OsWRKY34, sequence (Q0JBA9 entry or part of it): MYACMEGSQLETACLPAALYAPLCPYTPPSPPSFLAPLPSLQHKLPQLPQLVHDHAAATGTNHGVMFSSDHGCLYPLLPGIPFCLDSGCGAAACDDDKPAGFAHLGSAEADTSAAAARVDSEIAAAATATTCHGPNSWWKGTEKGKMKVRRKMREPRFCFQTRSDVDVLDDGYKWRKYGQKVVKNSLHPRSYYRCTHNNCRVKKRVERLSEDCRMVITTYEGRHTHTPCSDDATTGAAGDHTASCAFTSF

For this test, the target named is OsWRKY34 (Oryza sativa, UniProt Q0JBA9 1-250). The test can be described thus: protein-binding microarray (RPBM); PBS, 2% BSA, 51.3 ng/ul salmon testes DNA, 50 uM zinc acetate, 200 nM TF, 25 C, 1 h; high values mean tight binding. The note with it: protein: recombinant; tags: N-terminal polyhistidine and DsRed monomer fusion (pET32a); label: CyDye5-dUTP incorporated in the synthesized complementary strand; 3' TTTTT single-stranded linker to array surface; dsDNA, one strand shown. The procedure, abridged:
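Polyhistidine-tagged DsRed fusions of transcription factors, joined at the N-terminus, were expressed in E. coli BL21-CodonPlus and isolated on Ni–NTA. They were incubated at 200 nM for 1 h at 25 °C on a custom Agilent array, double-stranded and BSA-blocked, in PBS with 2% BSA, salmon testes DNA and 50 µM zinc acetate. The binding signal is per-feature fluorescence intensity (arbitrary units) read on an Axon 4000B scanner after washing.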
For the sequence “CCGACCCGACCCGACCACCCACCGGCGAGGCCCACTCCGTCGGAGTCACCTAGTGCAG”, the binding signal was 8620 fluorescence intensity (a.u.).
As to “TGCTGCTGCTGTTGTTCGTGTATTGCTCCATCTGTGCACGCGGAGTCACCTAGTGCAG”, the binding signal is 9920 fluorescence intensity (a.u.).
Turning to “CATAAACGACGCCGCATCAGACAAACTAAACGCGACAATACGGAGTCACCTAGTGCAG”, the binding signal is 8100 fluorescence intensity (a.u.).
Turning to “GCACTACCTTCACCATTTTTTTTGATTTTTTTCTTTTTTTCGGAGTCACCTAGTGCAG”, the binding signal is 8270 fluorescence intensity (a.u.).
Consider “GCTATCTCCATCGTCTCTTTCCTTGACCACAGCGGCAATGCGGAGTCACCTAGTGCAG”, for which the binding signal was 9860 fluorescence intensity (a.u.).
As for “CCACCACGGACTCCGCCGCCGCTCCCGCCACCGCCACATCCGGAGTCACCTAGTGCAG”, the binding signal is 10600 fluorescence intensity (a.u.).
Turning to “ATAAATGACGCCGTTGATTTTTTCTCACATGTTTGACCATCGGAGTCACCTAGTGCAG”, the binding signal was 10500 fluorescence intensity (a.u.).
“CGTTTTTTAATAGATGACGCCGTTGACTTTTTCTCACATGCGGAGTCACCTAGTGCAG”: the binding signal is 31400 fluorescence intensity (a.u.).
“AATAGATGACGCCGTTGATTTTTTCTCACATGTTTGACCACGGAGTCACCTAGTGCAG”: the binding signal is 11700 fluorescence intensity (a.u.).
With “GATGACGCCGTTGACTTTTTCTCACATGTTTGACCAATCGCGGAGTCACCTAGTGCAG” the figure was 36900 fluorescence intensity (a.u.); with “TTCATGGAGTCTACTACTCTACTCCCTCTATTTTCAAATACGGAGTCACCTAGTGCAG”, 9010 fluorescence intensity (a.u.); with “ATATAGGGGTTGGTCTTCCACGTCAAATTTGGGGTAGATACGGAGTCACCTAGTGCAG”, 10200 fluorescence intensity (a.u.).
As to “TAGCTTTGGCACCTTGCGCGCGCGTACACAGCCGCTTAAGCGGAGTCACCTAGTGCAG”, the binding signal was 8550 fluorescence intensity (a.u.).
As for “TTTTTCTCGTTTGCCGTGTCACCGCGTGAGTTGCGCGGGGCGGAGTCACCTAGTGCAG”, the figure is 11700 fluorescence intensity (a.u.); as for “ATCACATCAACCTGTCATATACACACAACTTTTCAGTCATCGGAGTCACCTAGTGCAG”, 8530 fluorescence intensity (a.u.); as for “TTAAAAAACATTGTACCACAAGTAGCAACAAATTAATGCTCGGAGTCACCTAGTGCAG”, 26900 fluorescence intensity (a.u.).
On to “ACCTCAACAAAAGCTTTGTAGTAGCTCTTAATTGTTGGGTCGGAGTCACCTAGTGCAG”, for which the binding signal is 8220 fluorescence intensity (a.u.).
Regarding “TTTGCTCCACACCACACAACACACATTGTACGGCGTTGCTCGGAGTCACCTAGTGCAG”, the binding signal is 8210 fluorescence intensity (a.u.).
“CCCAAATCCATCCAGCCCGTCGCCGCCCGCCGCCCGCCGCCGGAGTCACCTAGTGCAG”: the binding signal was 8860 fluorescence intensity (a.u.).
As to “TGTTATTGTCCTGTATCAGTCCCGTGCTGTTTTTCTCTTTCGGAGTCACCTAGTGCAG”, the binding signal is 13000 fluorescence intensity (a.u.).
“TGTTAAAACACCCTTTTTCACTTTTCTAGCCGTTCACTTTCGGAGTCACCTAGTGCAG”: the binding signal was 9280 fluorescence intensity (a.u.).
With “GTCCGTCTTGTTTTCTCCTGCGTCACAATTGTCCCGTATTCGGAGTCACCTAGTGCAG” the figure was 18500 fluorescence intensity (a.u.).
As for “ATCCACTCCAGTCCCGTCCCGTTTCCTTGCTGCCCGGCCGCGGAGTCACCTAGTGCAG”, the binding signal was 9660 fluorescence intensity (a.u.).
With “CACTCCTGCTGCCGTCCAGTTGCAATTGCGTTTTCTCCTTCGGAGTCACCTAGTGCAG” the figure was 16700 fluorescence intensity (a.u.); with “AGTTTTCTTTGTTCACCTACCGTTTTTTTAGCACGTAGTTCGGAGTCACCTAGTGCAG”, 10500 fluorescence intensity (a.u.).
For “ACGTGTCCTTCTCTCTTTTTTTCTTTTTCGTTTTCTTCTCCGGAGTCACCTAGTGCAG”, the binding signal was 8280 fluorescence intensity (a.u.).
On to “TACTGCCGTCGCCGTCGCCCCACGTTTCCTTCTCCAGTTTCGGAGTCACCTAGTGCAG”, for which the binding signal was 8300 fluorescence intensity (a.u.).
“CTGATCTTAACTCCGTGTTTTTCCGCGTTCTCTTTCGTTCCGGAGTCACCTAGTGCAG”: the binding signal was 19600 fluorescence intensity (a.u.).
As for “CTTTTCTAGCCGTTCACTTTTTTTTACCACAGTAGTTTTTCGGAGTCACCTAGTGCAG”, the figure is 16600 fluorescence intensity (a.u.).
Regarding “TGTTCTGTGAGAATAGTTTCGTCCGTCTTGTTTTCTCCTGCGGAGTCACCTAGTGCAG”, the binding signal is 8470 fluorescence intensity (a.u.).
For the sequence “AGTCCGTGCTGCAGATCTGCTCTTTTCTCTTCGTTTAACTCGGAGTCACCTAGTGCAG”, the binding signal is 10300 fluorescence intensity (a.u.).
Consider “TTTCATGCGTTCCAAGTTGTCATTACTCCTTTGTACTCTCCGGAGTCACCTAGTGCAG”, for which the binding signal was 10700 fluorescence intensity (a.u.).
With “AGGAGGTGGTATTATTTTTTTTTTGGTAGAGAGGGGAGGGCGGAGTCACCTAGTGCAG”, the binding signal was 16500 fluorescence intensity (a.u.).
In the case of “ATGAACTTAGTTGTTTTTTTTTGGGTTTTACTTGCATAATCGGAGTCACCTAGTGCAG”, the binding signal is 8220 fluorescence intensity (a.u.).
As for “TTGGTTGCATGTTTTTTCACGTAAAATCTTAATTTTTGCACGGAGTCACCTAGTGCAG”, the figure is 8150 fluorescence intensity (a.u.).
On to “GGGTTTGGGGATCGATTGATTTATAGGCTTTTTTGTTTTTCGGAGTCACCTAGTGCAG”, for which the binding signal was 8810 fluorescence intensity (a.u.).
With “ACTGGTCGAACCTTGGCGGGGAGGGGCCGGCCGGCCTCATCGGAGTCACCTAGTGCAG” the figure was 8640 fluorescence intensity (a.u.); with “TGCTTTGGTTGTCTTCTTTATCTAGAAGGCTTTGATTGCTCGGAGTCACCTAGTGCAG”, 9520 fluorescence intensity (a.u.); with “ATTTCTAACTTTTTTTCCCATTGTTTTGTTTGTCTTATTTCGGAGTCACCTAGTGCAG”, 8920 fluorescence intensity (a.u.).
For the sequence “CTTCTGTCATATCACCTTGCCGCTGCTTCTGATCATCTCCCGGAGTCACCTAGTGCAG”, the binding signal was 8670 fluorescence intensity (a.u.).
As for “TCGACAATGTCACTCCATCATATCATGGCCAAAATATAACCGGAGTCACCTAGTGCAG”, the binding signal was 8140 fluorescence intensity (a.u.).
As for “CATGGAGGGAGGGAGGGAGGCGGAAGCGGAGGCGTGGGAGCGGAGTCACCTAGTGCAG”, the binding signal is 9980 fluorescence intensity (a.u.).
